This note sets out measurements from PubChem BioAssay AID1835 (Johns Hopkins Ion Channel Center, 2009).

Molecules are shown by their SMILES. The campaign covered roughly 2,400 compounds. About 750 (31%) were called active. The list shows a part of the results. A number with no mark means an inactive call.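 The calls were made as follows: active = median signal gain over dofetilide-blocked control wells reaching their mean plus 3 SD, so readout 1 at least 0; inactive = the rest.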

In this test the target is Voltage-gated inwardly rectifying potassium channel KCNH2 (Homo sapiens) (UniProt Q12809). Kind of test: hERG protection against dofetilide inhibition, confirmation, cell-based, thallium flux, duplicate retest, dofetilide IC70 (AID 1835). Conditions: hERG cell line, FluxOR thallium flux, dofetilide-blocked; at 10 µM; active compounds read high. (The hERG channel carries a current that helps repolarise heart muscle cells.)
Sequence of Voltage-gated inwardly rectifying potassium channel KCNH2 (Homo sapiens) (Q12809 whole entry, looked up): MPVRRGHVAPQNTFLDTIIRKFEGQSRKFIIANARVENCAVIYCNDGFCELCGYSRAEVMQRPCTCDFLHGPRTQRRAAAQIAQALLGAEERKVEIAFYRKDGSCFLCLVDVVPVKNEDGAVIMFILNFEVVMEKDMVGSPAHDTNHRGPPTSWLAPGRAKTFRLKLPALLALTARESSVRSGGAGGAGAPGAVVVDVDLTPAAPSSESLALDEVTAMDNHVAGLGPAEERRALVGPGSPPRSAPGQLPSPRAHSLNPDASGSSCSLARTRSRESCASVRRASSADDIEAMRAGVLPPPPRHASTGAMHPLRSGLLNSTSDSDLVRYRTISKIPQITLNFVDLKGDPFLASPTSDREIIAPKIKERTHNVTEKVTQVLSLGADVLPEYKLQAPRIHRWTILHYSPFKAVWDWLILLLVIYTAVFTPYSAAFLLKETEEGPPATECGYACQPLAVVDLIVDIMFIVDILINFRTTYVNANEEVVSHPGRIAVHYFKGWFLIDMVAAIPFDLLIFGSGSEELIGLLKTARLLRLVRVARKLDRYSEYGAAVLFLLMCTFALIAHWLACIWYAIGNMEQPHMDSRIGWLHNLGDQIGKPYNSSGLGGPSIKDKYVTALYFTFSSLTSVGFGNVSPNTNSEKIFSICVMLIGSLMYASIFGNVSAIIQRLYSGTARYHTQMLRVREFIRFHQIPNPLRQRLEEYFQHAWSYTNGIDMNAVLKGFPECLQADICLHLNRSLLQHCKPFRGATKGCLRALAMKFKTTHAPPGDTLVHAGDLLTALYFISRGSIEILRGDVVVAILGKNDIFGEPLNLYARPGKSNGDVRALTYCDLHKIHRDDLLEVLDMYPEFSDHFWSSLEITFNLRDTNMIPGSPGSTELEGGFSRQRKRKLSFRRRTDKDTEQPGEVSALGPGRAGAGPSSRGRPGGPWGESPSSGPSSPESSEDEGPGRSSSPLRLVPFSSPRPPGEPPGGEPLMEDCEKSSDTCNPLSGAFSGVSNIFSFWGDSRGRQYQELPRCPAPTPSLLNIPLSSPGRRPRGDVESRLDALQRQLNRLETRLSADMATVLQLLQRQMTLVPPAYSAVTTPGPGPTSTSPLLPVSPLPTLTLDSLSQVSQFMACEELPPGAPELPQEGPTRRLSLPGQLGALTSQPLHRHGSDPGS
Regarding `Cc1cc(=O)oc2cc(OCC(=O)OCC(=O)NC(C)C)ccc12`, the activity increase over dofetilide control, less the hit threshold is -22%.
Consider `Cc1cccc(N2CCN(C(=O)Cc3c(C(=O)O)[nH]c4ccc(Cl)cc34)CC2)c1C`, for which the activity increase over dofetilide control, less the hit threshold was -14%.
In the case of `COc1ccc(C(=O)NC(=S)N2CCC(C)CC2)cc1`, the activity increase over dofetilide control, less the hit threshold was -11%.
The figure for `COc1ccccc1C(=O)NNC(=O)C(=O)Nc1ccc(C)c(Cl)c1` is 99% (active); for `O=C(O)/C=C/c1cn(-c2ccccc2)nc1-c1ccc(-c2ccc([N+](=O)[O-])cc2)o1` it is 27% (active); for `S=c1[nH]c2ccc(Cl)cc2s1` it is 91% (active).
The figure for `COC(=O)Cn1c(=O)c(=O)n(CC(=O)OC)c2ccccc21` is -15%.
The figure for `COc1ccc(-c2nc3ccc(C(=O)NCC(OC)OC)cc3nc2-c2ccc(OC)c(OC)c2)cc1OC` is -14%; for `O=C(NC(=S)N1CCN(c2nc(-c3ccccc3)cs2)CC1)c1cncc(Br)c1` it is 12% (active).
Consider `Cc1ccccc1C(=O)c1cn[nH]c1-c1ccccc1O`, for which the activity increase over dofetilide control, less the hit threshold was -29%.
With `C/C(=N\O)C1CC(CC(=O)O)C1(C)C` (stereo unspecified), the activity increase over dofetilide control, less the hit threshold is -13%.
The figure for `N=C1C(=O)OCC1c1cc(Cl)ccc1NC(=O)Nc1ccccc1` (stereo unspecified) is -9%.
The figure for `Cc1ccc(CNC(=O)CN(C(=O)C2(C)CC(=O)N=C3C=CC=CN32)c2ccccc2F)cc1` (stereo unspecified) is -8%; for `CSc1cccc(NC(=O)CN2C(=O)c3ccccc3S2(=O)=O)c1` it is -19%.
The figure for `O=C(c1cccc2c1-c1ccccc1C2)N1CCCCC1` is -17%; for `Cc1nnc(NC(=O)C2CCCN(S(=O)(=O)c3ccccc3C(F)(F)F)C2)s1` (stereo unspecified) it is 4% (active).
`C=CCNC(=S)NC(=O)c1ccc(C)c(Br)c1`: the activity increase over dofetilide control, less the hit threshold is -8%.
Regarding `COC(=O)c1cc(S(=O)(=O)NCC2CCN(Cc3cc(C)ccc3C)CC2)c[nH]1`, the activity increase over dofetilide control, less the hit threshold was -12%.
The figure for `COc1ccc(S(=O)(=O)Nc2cccc(-n3cnnn3)c2)cc1` is -20%.
On to `COc1ccc2nc(NC(=S)NC(=O)c3ccco3)sc2c1`, for which the activity increase over dofetilide control, less the hit threshold is 2% (active).
The figure for `Cc1sc2nc(C(C)C)nc(SCC(=O)NCc3ccco3)c2c1C` is 16% (active).
Take `CCOc1ccc(/C=C2/SC(=O)NC2=S)cc1`: the activity increase over dofetilide control, less the hit threshold is 92% (active).
The figure for `CC(C)(C)c1ccc(Cn2nc(CC(=O)O)c3ccccc3c2=O)cc1` is -9%; for `COc1cccc(N=Nc2ccc(O)c3ncccc23)c1` it is 25% (active); for `COC(=O)C1=NN(C(=O)c2ccc(C)cc2)C(O)(c2ccc(Cl)cc2)C1` (stereo unspecified) it is 92% (active).
The figure for `O=C(NC(=S)N1CCCC(C(F)(F)F)C1)c1ccc(F)cc1` (stereo unspecified) is 19% (active).
The figure for `COc1ccc(N(CC(=O)N2CCN(Cc3ccccc3)CC2)S(C)(=O)=O)cc1` is -16%; for `Cc1cc(C)cc(N(C(=O)c2cc3ccccc3oc2=O)C2C=CS(=O)(=O)C2)c1` (stereo unspecified) it is -13%.
For `Cc1c(C(=O)N/N=C/c2ccccn2)nnn1-c1nonc1N`, the activity increase over dofetilide control, less the hit threshold is -14%.
The figure for `CCN(C(=O)c1cc2c(=O)[nH]c3ccc(C)cc3c2s1)c1ccccc1F` is -15%.
In the case of `O=[N+]([O-])c1cccc(/C=N/N=C\c2ccccc2)c1`, the activity increase over dofetilide control, less the hit threshold is -20%.
Consider `Cc1cccc(OCC(=O)NC2CCCc3ccccc32)c1C` (stereo unspecified), for which the activity increase over dofetilide control, less the hit threshold was -11%.
For `CN1C(=O)C2(OCC(C)([N+](=O)[O-])CO2)c2ccccc21` (stereo unspecified), the activity increase over dofetilide control, less the hit threshold is -7%.
The figure for `O=C(NC(=S)Nc1ccccc1)c1cc(-c2ccccc2)nc2ccccc12` is 8% (active).
As for `Cc1ccc(C(=O)c2ccccc2C(=O)O)c(O)c1`, the activity increase over dofetilide control, less the hit threshold was -6%.
The figure for `CCC1(C(=O)O)NC(c2cc(OC)ccc2O)C2C(=O)N(Cc3ccccc3)C(=O)C21` (stereo unspecified) is -18%.
The figure for `COc1ccc(S(=O)(=O)Nc2cccnc2)cc1` is -11%; for `CC1=NN(C(=O)c2cc(C)nn2C)C(O)(C(F)(F)F)C1` (stereo unspecified) it is -14%.
The figure for `O=C(O)c1ccc2c3n(nc2c1)-c1ccc(Cl)cc1CO3` is -7%; for `CC1CCCCC1n1c(=S)[nH]c2ccccc2c1=O` (stereo unspecified) it is 1% (active).
For `Cc1cc(O)c(/C=N/OCc2ccc(Cl)cc2Cl)c(=O)o1`, the activity increase over dofetilide control, less the hit threshold is -4%.
The figure for `Fc1ccccc1-c1n[nH]c(=S)n1C1CC1` is -4%; for `CNC(=O)c1[nH]cnc1C(=O)Nc1ccccn1` it is -18%.
The figure for `Cc1[nH]c(=S)c(C#N)c(C)c1Cc1ccc(Cl)cc1Cl` is -12%.
The figure for `CCOc1ccc(OCC(=O)OCC(=O)N2CCN(C(=O)c3ccco3)CC2)cc1` is -2%; for `COc1ccc(C)cc1NC(=O)Nc1ccc(C(=O)N2CCCC2)cc1` it is -5%; for `COc1ccc(Cn2c(O)cc(=O)[nH]c2=O)cc1` it is -9%.
For the molecule `O=C(/C=C/c1ccccc1Cl)c1ccccc(=O)c1O`, the activity increase over dofetilide control, less the hit threshold was 13% (active).
The figure for `COCC1CCCN(C(=O)c2ccc3oc(C(C)C)nc3c2)C1` (stereo unspecified) is -12%.
The figure for `C/C(=N\NC(=S)Nc1cccc(C)c1)c1ccco1` is -26%; for `C=CCNC(=O)c1onc(CSc2ccc(OC)cc2)c1C(=O)O` it is -11%.
The figure for `O=c1[nH]c(N2CCN(c3ccccc3)CC2)nc2c1CCCC2` is 2% (active); for `Cn1c(/N=C/c2c(O)ccc3ccccc23)nc2ccccc21` it is -32%.
On to `CC1CCc2c(sc(NS(=O)(=O)c3ccccc3)c2C(=O)OC(C)C)C1` (stereo unspecified), for which the activity increase over dofetilide control, less the hit threshold is 7% (active).
As to `Cc1cc(C)cc(NC(=O)CSc2nnc(CN3CCOCC3)n2C)c1`, the activity increase over dofetilide control, less the hit threshold is -13%.
The figure for `C/C(=C/CCC(C)[C@H]1CC[C@@]2(C)C3=C(CC[C@]12C)[C@@]1(C)CCC(=O)C(C)(C)[C@@H]1CC3)C(=O)O` (stereo partly specified) is 45% (active); for `COCCn1cnc2c1c(=O)n(CC#N)c(=O)n2Cc1ccccc1` it is -14%; for `O=c1oc2cc(OCCO)ccc2c2c1CCCC2` it is -8%.
The figure for `Cc1noc(C)c1CSc1ncnc2sc3c(c12)CCCCC3` is 4% (active); for `CCCCNC(=O)CC(NS(=O)(=O)c1ccc(C)cc1)c1ccco1` (stereo unspecified) it is -13%; for `CCOC(=O)/C(C)=N/NC(=O)c1cccc([N+](=O)[O-])c1` it is 3% (active).
Regarding `Cc1cccc(NC(=S)NC(=O)c2ccc(Br)o2)c1C`, the activity increase over dofetilide control, less the hit threshold was 6% (active).
The figure for `COc1cc(C(=S)N2CCOCC2)ccc1OC(=O)c1ccc([N+](=O)[O-])cc1[N+](=O)[O-]` is -22%; for `O=C(NC(=S)Nc1ccc(N2CCOCC2)c(Cl)c1)c1sc2ccccc2c1Cl` it is 15% (active).
The figure for `Cc1ccccc1C(=O)NC(=S)Nc1sc2c(c1C#N)CCC(C)C2` (stereo unspecified) is -13%; for `CCOC(=O)N1CCN(C(=O)CSc2nnc(-c3ccccc3OC)o2)CC1` it is -8%.
